Rows were chosen to be rich in hits. Some 19% of all compounds tested hit in one or more screens of this group.
TDP1 inh = blocks human tyrosyl-DNA phosphodiesterase 1; Potency, µM (doses to about 130 µM), for the others: top-dose activity change, negative = inhibition, usual class: inhibitors; recombinant TDP1, AlphaScreen DNA substrate cleavage; 350,000 tested, 0.28% active; Q9NUW8; further: potency means the concentration at half of the fitted maximal effect; nearly all actives have a fitted effect of over 40% in size
Target sequence (Q9NUW8 whole entry, looked up): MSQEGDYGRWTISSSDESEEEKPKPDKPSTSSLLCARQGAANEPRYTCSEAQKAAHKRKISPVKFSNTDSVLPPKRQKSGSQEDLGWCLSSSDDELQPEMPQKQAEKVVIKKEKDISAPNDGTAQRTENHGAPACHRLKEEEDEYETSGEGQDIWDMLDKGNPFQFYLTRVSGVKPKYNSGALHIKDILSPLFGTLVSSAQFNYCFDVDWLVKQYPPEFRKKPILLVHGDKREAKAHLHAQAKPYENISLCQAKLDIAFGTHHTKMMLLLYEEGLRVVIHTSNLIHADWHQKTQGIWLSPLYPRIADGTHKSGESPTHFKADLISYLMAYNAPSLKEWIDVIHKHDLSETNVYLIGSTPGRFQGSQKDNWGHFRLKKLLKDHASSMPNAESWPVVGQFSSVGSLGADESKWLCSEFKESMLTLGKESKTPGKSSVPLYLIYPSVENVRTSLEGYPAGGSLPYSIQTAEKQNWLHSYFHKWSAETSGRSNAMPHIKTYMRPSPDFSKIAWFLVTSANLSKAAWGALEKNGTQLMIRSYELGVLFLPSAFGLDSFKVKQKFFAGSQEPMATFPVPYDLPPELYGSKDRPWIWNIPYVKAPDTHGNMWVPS
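E. coli-derived human Tdp1, 1 nM final. Cpd preinc 15 min RT; substrate 15 nM final, 5 min RT; AS bead mix 10 ug/ml final, 10 min RT. Signal loss = tyrosine-FITC cleavage. No-enzyme wells = max signal.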
DT40 TDP1 CPT = DT40-hTDP1 cell growth loss with CPT; chicken DT40 Tdp1-/-;hTDP1 cells + 20 nM CPT, ATP luminescence, 48 h; Potency, µM (top dose mostly 46.2 µM), for the others: at the top dose activity change, negative = growth inhibition, actives largely listed as inhibitors; 420,000 tested, 12% active; further: potency means the concentration at half of the fitted maximal effect; nearly all actives have a fitted effect of over 55% in size
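Cell growth measured by CellTiter-Glo luminescence after a minimum 48 h, 37 C compound exposure with 20 nM CPT in Tdp1-knockout DT40 cells stably expressing hTDP1, seeded 400/well; qHTS titration format.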
DT40 TDP1 no CPT = qHTS for Inhibitors of human tyrosyl-DNA phosphodiesterase 1 (TDP1): qHTS in cells in absence of CPT | 420,000 tested, 15% active | DT40 Tdp1-/- hTDP1 cells, no CPT, ATP luminescence, 48 h | Potency, µM (series often up to 46.2 µM), without a hit: at the top dose activity change, negative = growth inhibition, usual class: inhibitors; further: potency means the concentration at half of the fitted maximal effect; nearly all actives have a fitted effect of over 55% in size
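Growth kinetics read by CellTiter-Glo luminescence after ≥48 hr at 37 °C. Cells: DT40 Tdp1-/- stably carrying human TDP1, 400 per well, compound exposure in the absence of CPT (DMSO vehicle).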
IL-1B inflam inh = inhibitors of inflammasome signaling (IL-1 beta secretion) | activity change, % at 57.5 µM | 360,000 tested, 4.7% active | THP-1 LPS/ATP IL-1B secretion, AlphaLISA, 16 h; active compounds read low; in the data active means activity change below about -50%; inconclusive means mostly about -30% to -49%
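Secreted IL-1B measured by AlphaLISA bead assay after 16 h compound exposure of THP-1 cells; compounds (final up to 57.5 uM) added 1 h before LPS (250 ng/mL) and ATP (1.25 mM) stimulation; lower signal means less secretion.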
Giardia killer = Giardia lamblia killing. Giardia lamblia trophozoite viability. activity change, % at 7.66 µM, hits read low. 340,000 tested, 0.15% active; in the data active means activity change below about -80%; inconclusive means between about -30% and that limit;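 further: parasites exposed to compound for two days anaerobically before the ATP read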
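Compounds were tested on trophozoites seeded at 100 cells/well and held 48 hrs at 37 deg C anaerobically. An ATP-based luminescent kit measured the remaining live cells.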
ELG1 repair inh = inhibitors of ELG1-dependent DNA repair in HEK293T cells. 330,000 tested, 2.3% active. HEK293T ELG1-luciferase reporter, luminescence, 16 h; DNA damage induced by 5-fluorouridine. Potency, µM (top dose mostly 46.1 µM), for the others: at the highest dose activity change, negative = inhibition, most hits filed as inhibitors; further: potency means the concentration at half of the fitted maximal effect; nearly all actives have a fitted effect of over 55% in size
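Reporter activity after DNA damage by 5-fluorouridine is monitored. Compound-treated cells incubate 16 hr at 37 °C, then ONE-Glo is added for 30 min before luminescence reading.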
* hit, by the source's call; ? = inconclusive; . = no result shown; [ ] = remark or other dose. Unless noted, the call rests on the fitted dose curve; in most records, active means well fitted curve in the direction sought with a large enough effect; inconclusive means small, poorly fitted or top-dose-only effect, or another doubt; inactive means no such curve, though single readings can be large; an effect the other way counts as inactive or inconclusive. On the % scale 0 is the no-effect control and ±100 the full control effect.

SMILES	TDP1 inh	DT40 TDP1 CPT	DT40 TDP1 no CPT	IL-1B inflam inh	Giardia killer	ELG1 repair inh
CC(C)c1cc(C(=O)N2CCCC(CCC(=O)N3CCN(c4ccccn4)CC3)C2)no1 (stereo not drawn)	.	23µM*	23µM*	12	0	12µM*
CC(=O)Nc1ccc(CN(C)c2c(C)nc3ccc(C(=O)N(C)Cc4ccccc4)cn23)cc1	.	?	16µM*	0	.	.
CCOCc1c(C(=O)Nc2ccc(OC)nc2)oc2ccccc12	-10%	-23%	18µM*	-1	1	-19%
CN1CCN(NC(=O)NC2CCCCC2)CC1	1%[56.1 µM]	-6%	0%	-10	2	6%
COc1ccc(OC)c(CCNc2ncnc3onc(C)c23)c1	2%	7.3µM*	5.2µM*	.	.	.
COc1cccc(NC(=O)CN(C)C(=O)/C=C/c2ccc3ccccc3n2)c1	.	6%	-12%	-77*	-1	-6%
C[C@H](CO)N1C[C@H](C)[C@@H](CN(C)C(=O)Nc2ccc(C(F)(F)F)cc2)Oc2c(NC(=O)C3CCCCC3)cccc2C1=O	0%	?	?	-58*	24	?
O=C(Nc1ccccc1N1CCOCC1)c1ccc(N2CCOCC2)c([N+](=O)[O-])c1	3%	?	?	-18	12	?
O=C(CCc1ccccc1)NNC(=O)Cc1ccccc1	-5%	-3%	-8%	27	12	13%
COc1ccc([C@@H](C)NC(=O)c2ccc3oc(C(C)C)nc3c2)cc1	4%	?	16µM*	9	-12	0%
O=C(Nc1ccc2oc(-c3ccccc3F)nc2c1)c1ccc2c(c1)OCCO2	0%	10µM*	15µM*	-54*	-9	?
c1ccc(CNc2ncnc3nc[nH]c23)nc1	2%	-2%	2%	28	32	-6%
O=C(O)c1ccc(Nc2nc3ccccc3nc2NS(=O)(=O)c2ccc(F)cc2)cc1	0%	?	?	5	0	0%
COc1ccc(-c2cc(=O)n(CCC#N)[nH]2)cc1	5%	?	23µM*	6	-6	18%
CCCCC(O)(c1ccccc1)C(CN1CCOCC1)c1ccccc1 (stereo not drawn)	.	23µM*	?	-5	7	-15%
O=C(CN1C(=O)c2cccnc2Oc2ccc(Cl)cc21)N1CCCC1	2%	-14%	14%	17	1	12%
CCOc1ccc(C(=O)N2CCC(c3nnc(-c4ccccc4OC)o3)CC2)cc1	-1%	?	?	.	.	.
CCN1C(=S)N[C@@H](c2cccs2)C(C(=O)OC)=C1C	.	?	-17%	37	8	2%
O=C(CSc1ccc(C(F)(F)F)cn1)Nc1ccccc1	-2%	3%	-2%	-9	20	-7%
O=C(O)c1cc(Cl)c(Cl)cc1C(=O)NCc1ccco1	8%	-2%	-33%	4	18	14%
O=[N+]([O-])c1ccccc1S(=O)(=O)Nc1cccc(-c2ccc3nncn3n2)c1	-16%	-28%	?	-9	-27	0%
O=S(=O)(c1cccc(C(F)(F)F)c1)N1CCN(CC(O)COCc2ccccc2)CC1 (stereo not drawn)	0%	-25%	-7%	-19	-6	?
COc1cc(-n2ccnc2SC)c(Cl)cc1Cl	7%	?	18µM*	12	-12	?
S=C(NCc1ccccc1)Nc1cccc2ccccc12	7%	18µM*	18µM*	0	3	7%
O=c1c(-c2ccc(O)cc2)coc2cc(O)cc(O)c12	6%	13µM*	12µM*	-3	-24	?

Screening data deposited in PubChem BioAssay by National Center for Advancing Translational Sciences (NCATS).
